PMP22 txn: PMP22 gene transcription modulation; AID 1508649; actives 2% (n = 43,000); S16 Pmp22-F2sN Schwann cells, FLuc/NLuc coincidence luminescence, 24 h; Potency, µM (highest dose often 57.5 µM), for the others: at the highest dose activity change, negative = inhibition, usual class: inhibitors; active = clear falling dose curves in both reporters; inconclusive = both reporters move, but less clearly or upward; inactive = either reporter flat; the % is the NLuc reporter signal; note: potency is the fitted concentration of half-maximal effect; % is set by controls: 0 for no effect and ±100 for the full control effect
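Transcriptional readout in edited S16(c9) cells: two luciferases reported from the Pmp22 locus, measured in turn after 24 h compound incubation.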
pS6 MEF inh: reduces mTORC1 signaling in Tsc2 and p53 null MEF cells | AID 493208 | actives 0.78% (n = 44,000) | Tsc2-/- p53-/- MEF, phospho-rpS6 immunofluorescence/PI, 24 h | Potency, µM (doses to about 38.3 µM), for inactives: at the top dose activity change, negative = inhibition, actives largely listed as inhibitors;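 note: potency is the fitted concentration of half-maximal effect; plate controls were DMSO for no effect and rapamycin for full effect; nearly all actives have a fitted effect of over 50% in size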
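Immunofluorescence of rpS6 phosphorylation in Tsc2-/-, p53-/- MEFs after 24 h compound exposure, normalized to propidium iodide signal. Activity is expressed as % positive cells, thresholded with 7.5 nM rapamycin.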
SKOV3 invasion: ovarian cancer metastasis inhibition, 3D TME model. SKOV3ip1-GFP adhesion/invasion on 3D omental model, fluorescence. Potency, µM (titrated, usually from 45.8 µM), inactives show at the highest dose activity change, negative = inhibition, most hits filed as inhibitors. actives 0.1% (n = 46,000);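 note: potency is the fitted concentration of half-maximal effect; plate controls were DMSO wells for no effect and tomatine positive control wells for full effect; nearly all actives have a fitted effect of over 65% in size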
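Adhesion/invasion was scored as fixed GFP-labeled SKOV3ip1 cell counts (488/509 nm), normalized to DMSO and tomatine controls. Cancer cells in serum-free medium, with four compound doses (0.36-46 umol/L), sat 2 hr at RT then 16 hr at 37 C on a 48 hr fibroblast/mesothelial/ECM culture.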
S16 viability: toxic to S16 Pmp22-F2sN Schwann cells; S16 Pmp22-F2sN Schwann cells (luciferase reporters placed in the Pmp22 gene) viability, CellTiter-Glo, 24 h; Potency, µM (series often up to 57.5 µM), inactives show at the highest dose activity change, negative = cytotoxicity, usual class: cytotoxic; actives 0.48% (n = 43,000); AID 1508642; note: potency is the fitted concentration of half-maximal effect; % is set by controls: 0 for no effect and ±100 for the full control effect; nearly all actives have a fitted effect of over 65% in size
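CellTiter-Glo counter-screen, qHTS, 1536-well. Cells: S16(c9) Pmp22-F2sN, 500-1,000/well in DMEM + 10% FBS. Cpd 23 nL pin transfer, 24 h, 37C/5% CO2. Read: luminescence, CCD imager.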
p53null 32C kill: kills p53 null cells at the permissive temperature | H1299-neo p53 null cells, ATP luminescence, 24 h, 32C | Potency, µM (doses to about 46.1 µM), for the others: top-dose activity change, negative = cytotoxicity, actives largely listed as cytotoxic | actives 0.62% (n = 55,000) | AID 903;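 note: potency is the fitted concentration of half-maximal effect; 0% = DMSO only and -100% = full killing by 100 µM tamoxifen; nearly all actives have a fitted effect of over 55% in size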
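Cells lacking p53 (H1299-neo) are plated at 600 per well and allowed to settle overnight at 37C. Test compounds (up to 46 uM) are added and held 24 hours at 32C, then ATP is quantified by luminescence.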
p53null 39C tox: kills p53 null cells at the nonpermissive temperature. actives 0.97% (n = 55,000). AID 904. H1299 p53-null (neo) cells, 39C, ATPlite viability, 24 h. Potency, µM (top dose mostly 46.1 µM), for inactives: at the highest dose activity, negative = cell killing, usual class: cytotoxic;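 note: potency is the fitted concentration of half-maximal effect; 0% = DMSO only and -100% = full killing by 100 µM tamoxifen; nearly all actives have a fitted effect of over 50% in size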
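Cells seeded at 600/well, 37C overnight. Compound added (up to 46 uM), plates shifted to 39C for 24 hr. ATPlite added, luminescence read after 20 min at room temperature.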
NLuc sat counter: counter-screen for PMP22 expression modulators: NanoLuc inhibition, saturating substrate; Secreted NLuc enzyme (filtered S16 cell medium), Nano-Glo luminescence; shares compounds with PMP22 txn; actives 4% (n = 690); AID 1508638; Potency, µM (top dose mostly 57.5 µM), without a hit: top-dose activity change, negative = inhibition, hits mostly inhibitors; note: potency is the fitted concentration of half-maximal effect; % is set by controls: 0 for no effect and ±100 for the full control effect
NLuc Km ctr: NanoLuc inhibition at Km substrate, PMP22 artifact check; shares compounds with PMP22 txn; secreted NLuc enzyme, coelenterazine luminescence, Km conditions; Potency, µM (highest dose often 57.5 µM), without a hit: at the highest dose activity change, negative = inhibition, hits mostly inhibitors; actives 5% (n = 690); note: potency is the fitted concentration of half-maximal effect; % is set by controls: 0 for no effect and ±100 for the full control effect
FLuc ctr PMP22: counter-screen for PMP22 expression modulators: firefly luciferase inhibition; 690 tested, under 10 active; purified P. pyralis FLuc, luminescence, 10 min; Potency, µM (top dose mostly 57.5 µM), without a hit: at the highest dose activity, negative = inhibition, usual class: inhibitors; shares compounds with PMP22 txn; note: % of control where 0% means no effect
Target sequence (P08659 whole entry, looked up): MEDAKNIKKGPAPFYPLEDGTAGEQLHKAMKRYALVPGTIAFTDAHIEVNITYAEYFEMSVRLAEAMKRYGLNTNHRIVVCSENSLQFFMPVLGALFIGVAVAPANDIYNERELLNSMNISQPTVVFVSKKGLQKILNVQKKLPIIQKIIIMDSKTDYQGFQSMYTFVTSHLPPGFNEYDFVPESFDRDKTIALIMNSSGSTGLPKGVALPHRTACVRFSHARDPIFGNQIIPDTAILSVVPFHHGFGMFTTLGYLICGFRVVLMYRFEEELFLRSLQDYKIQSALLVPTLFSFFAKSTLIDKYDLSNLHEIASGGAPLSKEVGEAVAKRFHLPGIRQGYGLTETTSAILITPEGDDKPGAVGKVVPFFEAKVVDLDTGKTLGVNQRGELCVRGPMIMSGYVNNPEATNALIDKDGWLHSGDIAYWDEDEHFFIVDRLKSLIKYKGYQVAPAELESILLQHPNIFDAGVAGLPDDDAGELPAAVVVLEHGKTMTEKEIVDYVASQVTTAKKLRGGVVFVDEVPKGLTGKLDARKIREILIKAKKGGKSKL
S16 viab conf: S16 Schwann cell cytotoxicity, confirmatory | S16 Schwann cells viability, CellTiter-Glo ATP luminescence, 24 h | Potency, µM (top dose mostly 57.5 µM), for the others: at the top dose activity change, negative = viability loss, usual class: cytotoxic | actives 7% (n = 690) | AID 1508641 | shares compounds with PMP22 txn; note: potency is the fitted concentration of half-maximal effect; % is set by controls: 0 for no effect and ±100 for the full control effect
PMP22 txn conf: confirmation of modulators of PMP22 gene transcription in S16 cells | shares compounds with PMP22 txn | S16 Schwann cells Pmp22-F2sN, dual luciferase, 24 h | Potency, µM (highest dose often 57.5 µM), without a hit: top-dose activity change, negative = inhibition, usual class: inhibitors | actives 22% (n = 690); active = clear falling dose curves in both reporters; inconclusive = both reporters move, but less clearly or upward; inactive = either reporter flat; the % is the FLuc reporter signal; note: potency is the fitted concentration of half-maximal effect
PMP22 prot conf: rat PMP22 protein level modulation, confirmatory; shares compounds with PMP22 txn; S16 Schwann cells Pmp22-HiBiT, luminescence, 48 h; Potency, µM (doses to about 27.9 µM), for the others: at the highest dose activity change, negative = inhibition, most hits filed as inhibitors; 95 tested, under 10 active; AID 1508647
Target sequence (P25094 whole entry, looked up): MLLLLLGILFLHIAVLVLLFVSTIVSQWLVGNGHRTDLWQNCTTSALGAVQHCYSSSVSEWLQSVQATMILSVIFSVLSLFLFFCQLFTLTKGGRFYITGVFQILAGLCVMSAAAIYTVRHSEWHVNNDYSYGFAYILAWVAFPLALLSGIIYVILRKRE
The depositor's hits bear a star; i = inactive; ? = inconclusive; nt = no result shown. A selection: hits, their analogues and other compounds. The true share with any hit is near 3.1%. Unless noted, calls come from the whole dose curve; as a rule, active = well fitted curve in the direction sought with a large enough effect; inconclusive = small, poorly fitted or top-dose-only effect, or another doubt; inactive = no such curve, though single readings can be large; an effect the other way counts as inactive or inconclusive.

SMILES	PMP22 txn	pS6 MEF inh	SKOV3 invasion	S16 viability	p53null 32C kill	p53null 39C tox	NLuc sat counter	NLuc Km ctr	FLuc ctr PMP22	S16 viab conf	PMP22 txn conf	others
CCOC(=O)N1c2ccc(C(F)(F)F)cc2[C@@H](N(Cc2cc(C(F)(F)F)cc(C(F)(F)F)c2)C(=O)OC)C[C@H]1CC	nt	nt	4%	nt	nt	nt	nt	nt	nt	nt	nt
O=S(=O)(c1cccc(Cl)c1)c1nnn2c1nc(NC1CCCCCC1)c1sccc12	10µM*	-12%	5%	-6%	2%	-1%	0%	-3%	8%	6%	?
CS(=O)(=O)c1ccc(C(=O)Nc2ccc(Cl)c(-c3ccccn3)c2)c(Cl)c1	nt	nt	-5%	nt	nt	nt	nt	nt	nt	nt	nt
O=C1CC(c2cccc(Cl)c2Cl)c2cc3c(cc2N1)OCCO3 (configuration not stated)	16µM*	-13%	i	-17%	25%	0%	-11%	?	-3%	-7%	-32%
CCCNC(=O)[C@H]1O[C@H]1C(=O)N[C@H](C(=O)N1CCC[C@@H]1C(=O)OC)C(C)CC (some centres not stated)	nt	nt	-12%	nt	nt	nt	nt	nt	nt	nt	nt
CNC(=O)c1cc(COc2nnc(Nc3ccc(Cl)cc3)c3ccoc23)ccn1	nt	nt	-10%	nt	nt	nt	nt	nt	nt	nt	nt
Cc1ccc(Cn2c(C)c3cnn(CC(=O)N4CCN(c5cc(C)ccc5C)CC4)c(=O)c3c2C)cc1	12µM*	-5%	i	-16%	55%	9%	-6%	15%	8%	-13%	-15%
Cc1ccc(Cl)cc1NC(=O)Cn1c(=O)cc(C)c2c(C)nn(C)c21	19µM*	-17%	15%	19%	-5%	-4%	-15%	-14%	4%	-21%	-27%
O=C(CCS(=O)(=O)c1nc(-c2ccc3c(c2)OCO3)cc(C(F)(F)F)n1)Nc1ccc(F)c(Cl)c1	13µM*	-4%	?	?	?	?	-15%	?	-7%	-16%	?
CCc1ccc(-c2nc(CN3CCC(C(=O)NCCc4ccc(Cl)cc4)CC3)c(C)o2)cc1	16µM*	-4%	5%	16%	1%	-17%	-7%	2%	-13%	?	?
Cc1ccc(C(N)=O)cc1Nc1nccc(-c2cn(C(C)C)c3cnccc23)n1	nt	nt	-13%	nt	nt	nt	nt	nt	nt	nt	nt
CCN(CC)CCNC(=O)c1ccc2c(=O)n3nc(Nc4ccccc4OC)sc3nc2c1	?	0%	i	11%	-19%	?	nt	nt	nt	nt	nt
O=C(O)C(O)Cc1ccc(O)c(O)c1 (configuration not stated)	nt	nt	-24%	nt	nt	nt	nt	nt	nt	nt	nt
O=C(c1c2c(nc3ccccc13)C(=O)N(C1CCCCC1)C2)N1CCN(c2ccc(F)cc2)CC1	10µM*	-5%	8%	4%	-2%	-20%	-14%	7%	-8%	-6%	-36%
c1ccc(N2CCN(c3ncnc4c3nc3n4CCCC3)CC2)cc1	?	1%	16%	?	-11%	-13%	nt	nt	nt	nt	nt
Nc1ccccc1NC(=O)c1ccc(CNc2nccc(-c3cccnc3)n2)cc1	nt	nt	30%	nt	nt	nt	nt	nt	nt	nt	nt
CCOc1ccc(CCNc2ncnc3onc(C)c23)cc1OCC	4.7µM*	?	7%	-24%	2%	-4%	-12%	-5%	-3%	-7%	-28%
CC(=O)c1c(C)oc2ccc(N(C(=O)Oc3ccccc3)S(=O)(=O)c3ccc(C(C)(C)C)cc3)cc12	13µM*	-15%	15%	2%	25%	25%	-14%	-6%	-2%	-5%	?
Cc1cccc2nc(-c3ccccn3)c(Nc3ccccc3)n12	?	-11%	-14%	-6%	27%	?	nt	nt	nt	nt	nt
Cc1c(C(=O)OC2CCCCC2)[nH]c2c1C(=O)CC(c1ccccc1)C2 (configuration not stated)	13µM*	-18%	-6%	3%	-13%	-10%	-4%	1%	0%	-10%	?
CCc1cc2c(cc1N1CCC(N3CCOCC3)CC1)C(C)(C)c1[nH]c3cc(C#N)ccc3c1C2=O	nt	nt	-3%	nt	nt	nt	nt	nt	nt	nt	nt
CN1CCC(CNc2ccc3ncc(-c4cccc(OC(F)(F)F)c4)n3n2)CC1	nt	nt	-9%	nt	nt	nt	nt	nt	nt	nt	nt
CNC(=O)[C@H](CC1=CN=C2C=CCC=C12)NC(=O)[C@@H](CC(=O)NO)CC(C)C	nt	nt	-6%	nt	nt	nt	nt	nt	nt	nt	nt

Assay outcomes from PubChem.
